Assay results as given in PubChem BioAssay AID2391 (Southern Research Specialized Biocontainment Screening …, 2010).
About 410 (0.13%) of roughly 310,000 compounds were called active. About 2% were inconclusive and are not listed. Only a sample is shown. Potency and affinity values are given separately. A number with no mark means an inactive call. The rule behind the calls is not given here.

Test: inhibition of RSV-induced cytopathic effect – HEp-2 cells, primary 10 µM value included (AID 2391)
Details: at 10 µM, hits give high values

Compound | CPE inhibition [%]
Cc1ccc(C(=O)N/C(=C\c2ccc(Cl)cc2)C(=O)NCCN2CCOCC2)cc1 | 0.95
N#C/C(=C\c1ccc(OCc2ccc(C(=O)O)cc2)cc1)C(=O)NCc1ccccc1 | 1.49
CCOc1ncccc1C(=O)N(C)CC(=O)Nc1ccccc1SC | 1.11
Clc1ccc(Sc2cc(Cl)c(-c3ccccc3)nn2)cc1 | 4.99
O=C(C1=COCCO1)N1CCN(S(=O)(=O)c2cccc(F)c2)CC1 | 1.49
Cc1cc2c(cc1S(=O)(=O)Nc1cccc(C)c1C)n(C)c(=O)c(=O)n2C | -1.46
CN(C)S(=O)(=O)c1cccc(NC(=O)COC(=O)CCC(=O)c2cccs2)c1 | -1.26
Cc1ccc(S(=O)(=O)NNC(=O)Nc2ccc(C)c(C)c2)c(C)c1 | 1.56
COc1cccc(CN2C(=O)C3CCCN3c3ccc(S(=O)(=O)N4CCOCC4)cc32)c1 (stereo not given) | 15.8
COc1ccc(CCNC(=O)c2ccc([N+](=O)[O-])cc2)cc1 | 0.4
COc1ccc(CCNC(=O)c2ccc(-c3ccc([N+](=O)[O-])cc3)o2)cc1OC | 3.03
COC(=O)c1ccccc1OC(=O)c1cc2ccccc2oc1=O | -0.19
Nc1nc(SCC(=O)c2ccc(F)cc2)n[nH]1 | 0.71
O=C(CNc1ccccc1)N/N=C/c1cn(-c2ccccc2)nc1-c1ccccc1 | 6.81
O=C(CNc1cccc(C(F)(F)F)c1)N/N=C/c1ccccc1C(=O)O | 1.07
CCOC(=O)N1CCN(C(=O)COc2ccc3c(c2)C(=O)CC(C)(C)O3)CC1 | 1.7
COc1ccc(C(C(=O)NC2CCCC2)N(C(=O)c2snc(C(N)=O)c2N)c2ccccc2OC)cc1OC (stereo not given) | 17.8
COc1ccc(C(C(=O)NC2CCCC2)N(C(=O)c2snc(C(N)=O)c2N)C2CCCC2)cc1OC (stereo not given) | 3.34
COc1cc(C(C(=O)NC2CCCC2)N(C(=O)c2snc(C(N)=O)c2N)c2ccccc2)cc(OC)c1OC (stereo not given) | 1.74
Cc1ccc(N(C(=O)c2snc(C(N)=O)c2N)C(C(=O)NC2CCCC2)c2ccncc2)cc1 (stereo not given) | 0.36
Cc1ccc(C(CCN(Cc2ccccc2)C(=O)c2ccco2)c2ccco2)cc1 (stereo not given) | 6.53
Cc1cccc(CSc2nc3sc(C)c(C)c3c(=O)n2Cc2ccco2)c1 | 13.2
O=C(CSc1nnc2ccccn12)Nc1ncc(Cl)cc1Cl | 4.23

Compound | CPE inhibition [%]
COc1ccc(-n2c(SC(C)C(=O)Nc3ncc(Cl)cc3Cl)nc3ccccc32)cc1 (stereo not given) | 15.9
COCCn1c(SCC(=O)Nc2ccc(Cl)cn2)nc2ccccc21 | -1.02
Cc1ccc(-n2c(SCC(=O)Nc3cccc(S(N)(=O)=O)c3)nc3ccccc32)cc1 | 1.64
Cc1cc(SCC(=O)Nc2ncc(Cl)cc2Cl)nc2ccccc12 | 5.54
COc1ccc(-n2c(SCC(=O)Nc3ncc(Cl)cc3Cl)nc3ccccc32)cc1 | 18.7
CC(=O)N[C@@H](Cc1ccc(O)cc1)CN1C(N)=NC[C@@H]1CC(C)C | -0.28
O=C(COc1cccc2c1CCNC2=O)Nc1cccc(C(F)(F)F)c1 | 1.19
C/C(=N/OC(=O)C1CC12CCC2)c1ccc(Br)cc1 (stereo not given) | 2.98
CCOC(=O)C1CCN(C(=O)CC(C)S(=O)(=O)c2ccc3c(c2)NC(=O)CO3)CC1 (stereo not given) | 7
CCOc1ccc(S(=O)(=O)Nc2ccc(F)cc2)c(C)c1C | 6.57
Cc1cccc(C)c1OCc1cc(C(=O)N2CCN(C3CCCC3)CC2)no1 | 0.09
O=C(Oc1ccc(-c2nnco2)cc1)N1CCCCC1 | 2.35
CCCNc1c(F)c(F)c2c(C)c3ccccc3nc2c1F | -1.87
OCCNc1c2ccccc2nc2c(F)c(F)c(F)c(F)c12 | -1.66
CCOc1ccc(C2=C/C(=C/c3cccnc3)C(=O)O2)cc1 | 1.93
COc1ccc(OC)c(CCNC(=O)CN2C(=O)CCSc3ccccc32)c1 | -3.24
Cc1ccc2nc(-c3cccc(N)c3)[nH]c2c1 | 2.27
Cc1ccc2[nH]c(-c3cccc(F)c3)cc(=O)c2c1 | -0.29
Cc1cccc(-c2nc(CS(=O)CC(=O)NCCc3ccccc3)c(C)o2)c1 (stereo not given) | 0.05
COCc1[nH]nc2c1C1(C(=O)N(C)c3ccccc31)C(C#N)=C(N)O2 (stereo not given) | 2.9
O=C1c2ccccc2C(=O)N1CCc1csc(-c2ccccc2)n1 | 3.44
O=C1c2ccccc2C(=O)N1CCc1csc(-c2ccc(F)cc2)n1 | 2.17
